Screens as filed in PubChem BioAssay.
A selection: hits, their analogues and other compounds. The true share with any hit is near 3.7%.
AF4-AF9 inh: inhibitors of human MLL-AF4/AF9 interaction; P42568; AlphaScreen, biotin-AF4 peptide binding to FLAG-AF9; inhibition, % at 10 µM; 0.47% of 350,000 active; AID 651704;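 active = every replicate reaching a set inhibition limit, whatever the replicate mean, cut at about 25% in these data; inconclusive = mean inhibition reaches that limit but some replicates miss it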
Target sequence (P42568 whole entry, looked up): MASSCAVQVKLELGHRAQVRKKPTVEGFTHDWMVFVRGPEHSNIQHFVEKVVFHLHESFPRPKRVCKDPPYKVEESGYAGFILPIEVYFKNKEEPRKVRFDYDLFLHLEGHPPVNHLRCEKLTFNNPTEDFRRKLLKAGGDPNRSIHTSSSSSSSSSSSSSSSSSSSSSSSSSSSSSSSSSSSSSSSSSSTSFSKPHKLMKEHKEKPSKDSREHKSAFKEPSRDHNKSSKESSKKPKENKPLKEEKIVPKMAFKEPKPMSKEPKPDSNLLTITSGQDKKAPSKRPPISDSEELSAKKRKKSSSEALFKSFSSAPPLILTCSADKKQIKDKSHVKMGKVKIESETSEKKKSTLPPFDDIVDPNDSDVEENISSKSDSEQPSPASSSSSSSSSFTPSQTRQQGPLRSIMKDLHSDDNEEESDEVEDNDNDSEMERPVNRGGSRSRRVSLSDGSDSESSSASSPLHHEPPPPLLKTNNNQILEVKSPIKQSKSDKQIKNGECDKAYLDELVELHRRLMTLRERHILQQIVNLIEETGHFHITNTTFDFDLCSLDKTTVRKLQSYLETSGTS
Ecoli rRNA inh: selective bacterial rRNA inhibition in E. coli | AID 720706 | E. coli WT GFP vs humanized-ribosome RFP mutants, fluorescence, 24 h; active compounds read low; DMSO median 0, no signal -100 | GFP signal change (wild-type ribosome), % (test concentration not listed) | 1.6% of 350,000 active;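 active = significant combined selectivity score with lowered wild-type GFP, culture density cut under 30%, mutant RFP and density less affected; inactive = any of these conditions unmet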
esBAF inh: SWI/SNF esBAF complex inhibition; mouse ES cells, Bmi1-luciferase knock-in reporter, 24 h; 100% = twice the neutral-well signal; reporter increase, % at 12.5 µM; 2% of 350,000 active; in the data active = activation above about 40%; inconclusive = no clear call, values can overlap the other calls;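 also: a rise in the Bmi1 reporter signal indicates esBAF inhibition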
MITF act: MITF TRPM1 promoter activation in melanoma cells; SK-MEL-5 TRPM1-promoter luciferase, 24 h; % of positive control, neutral wells = 0; activation, % at 12.5 µM; 0.75% of 300,000 active;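 active = mean activation of at least 80% with every replicate also reaching 80%; inconclusive = mean reaches 80% but some replicate falls short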
Wnt act: Wnt/beta-catenin pathway activation; Wnt/beta-catenin reporter cell assay, activator, plate reader; activation, % at 9.35 µM; 1.2% of 300,000 active; in the data active = activation above about 30%, passing the limit was not always enough; inconclusive = no clear call, values can overlap the other calls
Large screens that a line does not name were inactive.

O=C(Nc1ccc2c(c1)OCO2)c1ccc([N+](=O)[O-])cc1[N+](=O)[O-]	Ecoli rRNA inh -19, esBAF inh inconclusive
CNC[C@@H]1Oc2ncc(/C=C/c3ccccc3)cc2C(=O)N([C@H](C)CO)C[C@@H]1C	none (no result: MITF act, Wnt act)
CN1c2ccsc2/C(=N/Nc2ccccc2)CS1(=O)=O	esBAF inh 58
O=C1SC(c2ccccc2)=C/C1=C\N1CCCCC1	AF4-AF9 inh 29.7
COC(=O)c1sc(NC(=O)c2oc3ccccc3c2C)nc1C	esBAF inh 60 (no result: AF4-AF9 inh, Ecoli rRNA inh, Wnt act)
COc1ccc2cc3cc(C(=O)NCC4CCCO4)oc3nc2c1 (stereo not drawn)	esBAF inh 55 (no result: AF4-AF9 inh, Ecoli rRNA inh)
COc1ccc(NC(=O)N2CCC(c3nc4ccccc4[nH]3)CC2)cc1	Ecoli rRNA inh -22
O=c1c2c3c(sc2nc2n1CCCC2)CCC3	none (no result: AF4-AF9 inh, Ecoli rRNA inh, Wnt act)
CCOc1ccc(C(=O)N2CCc3ccccc32)cc1	esBAF inh 50 (no result: MITF act)
Cc1ccc2cc(CN(C(=O)c3ccco3)c3ccccc3)c(=O)[nH]c2c1	esBAF inh 54 (no result: AF4-AF9 inh, Ecoli rRNA inh, Wnt act)
O=C(NNC(=O)c1sc2ccccc2c1Cl)Nc1ccc(Cl)cc1	Ecoli rRNA inh -20.4 (no result: AF4-AF9 inh, Wnt act)
CC(=O)Nc1ccc(N/C=C/C(=O)c2ccco2)cc1	none (no result: AF4-AF9 inh, Ecoli rRNA inh, Wnt act)
O=C(Nc1nc(-c2ccco2)c(-c2ccco2)s1)C1CCC1	none (no result: esBAF inh)
COc1ccc(C(=O)NNC(=O)Cc2ccc([N+](=O)[O-])cc2)cc1	none (no result: AF4-AF9 inh, Ecoli rRNA inh, Wnt act)
COc1ccc(Nc2nc(-c3cccnc3)cs2)c(OC)c1	esBAF inh 57
O=C(NCCc1ccc2c(c1)OCCO2)c1ccccn1	none
FC(F)(F)c1ccc(Oc2ccc3ccccc3c2Br)nc1	none (no result: esBAF inh)
Cc1ccc(C(=O)/C=C/Nc2cccc([N+](=O)[O-])c2)o1	MITF act 85 (no result: AF4-AF9 inh, Ecoli rRNA inh, esBAF inh, Wnt act)
Fc1ccc2cnc(C3=CCCCC3)cc2c1	esBAF inh inconclusive, MITF act 103, Wnt act 33
CC(=O)Nc1ccc(C(=O)CSc2nnnn2C)cc1	none
O=C(NC(=S)Nc1ccc2[nH]ncc2c1)c1ccccc1	esBAF inh 66 (no result: AF4-AF9 inh, Ecoli rRNA inh, Wnt act)
CCOC(=O)[C@]12CCCC=C1N(Cc1ccccc1)C(=O)[C@H](CC(=O)NCc1ccc(OC)c(OC)c1)C2	none (no result: esBAF inh, MITF act)
CCNC(=O)c1ccc(CSc2nc3ccccc3s2)cc1	none (no result: esBAF inh)
Cc1nc2ccccc2c2c(N)cccc12	none
COc1ccc(NC(=O)C[C@H]2C(=O)N(C3CCCCC3)C[C@@H]2c2ccc(OC)cc2)cc1	none (no result: Ecoli rRNA inh, MITF act)
N#Cc1c(NC(=O)C2CC2)sc2c1CCCCC2	none (no result: AF4-AF9 inh, Ecoli rRNA inh, esBAF inh, Wnt act)
CNC(=O)c1cc(C(=O)c2ccc(C(F)(F)F)cc2)c[nH]1	none
Cc1ccc(O)c(C(=O)c2cnn(-c3ccccc3)c2)c1	esBAF inh 49.7 (no result: AF4-AF9 inh, Ecoli rRNA inh)
COc1ccc(C(=O)NC2CC2)cc1OC1CCN(Cc2ccccc2F)CC1	none (no result: esBAF inh)
CO[C@@H]1CN(C)C(=O)c2cc(NC(=O)C3CCOCC3)ccc2OC[C@H](C)N(Cc2nccs2)C[C@H]1C	none (no result: MITF act, Wnt act)
O=C(c1cc(C2CC2)nn1-c1ccccc1)N1CCN(S(=O)(=O)c2ccccc2F)CC1	none (no result: MITF act)
O=C(NC1CCC(O)CC1)c1ccc2c(c1)S(=O)(=O)N=C1CCCCCN12 (stereo not drawn)	esBAF inh 46
O=C(/C=C/Nc1ccccc1Oc1ccccc1)c1ccco1	Ecoli rRNA inh -32
COc1ccc(-c2cc(C(=O)Nc3cc(OC)c(OC)c(OC)c3)[nH]n2)c(C)c1	none (no result: MITF act)
O=C(COC(=O)c1cccc(NS(=O)(=O)c2ccc(F)c(F)c2)c1)NC(=O)NC1CCCC1	Ecoli rRNA inh -36 (no result: esBAF inh)
COc1ccccc1CC(=O)Nc1cccc(F)c1	none (no result: esBAF inh)
CO[C@@H]1CN(C)C(=O)c2cc(NC(C)=O)ccc2OC[C@H](C)N(C(=O)C2CCC2)C[C@@H]1C	none (no result: MITF act, Wnt act)
OC(c1ccccc1)c1ncc(-c2ccccc2F)[nH]1 (stereo not drawn)	esBAF inh 62.1 (no result: MITF act)
O=C(Nc1ccc(NC(=O)c2ccccc2Br)cc1)c1ccccc1	esBAF inh 42
O=C(NCc1ccccc1)C(c1cc2ccccc2o1)n1c(=O)c(-c2ccco2)nc2ccccc21 (stereo not drawn)	none (no result: esBAF inh, MITF act)
COc1ccc2oc(C(=O)N3CCCc4ccccc43)c(C)c2c1	esBAF inh 75
CC(=O)c1cccc(NC(=S)NC(=O)c2ccc(C)cc2Cl)c1	esBAF inh 60 (no result: Wnt act)
C[C@H]1CN([C@@H](C)CO)C(=O)c2c(c3ccccc3n2C)-c2ccccc2CO[C@H]1CN(C)Cc1ccc2c(c1)OCCN2C	AF4-AF9 inh 44 (no result: esBAF inh, MITF act, Wnt act)
NC(=O)CSc1nnc(NC(=O)C23CC4CC(CC(C4)C2)C3)s1	none (no result: AF4-AF9 inh, Ecoli rRNA inh, esBAF inh, Wnt act)
O=C(Nc1ncc(Cc2ccccc2Cl)s1)C1CCCO1 (stereo not drawn)	esBAF inh 71 (no result: AF4-AF9 inh, Ecoli rRNA inh)
C=CCN(c1ccccc1)S(=O)(=O)c1cccc(C(=O)NNC(=O)c2ccncc2)c1	none
Oc1c(C(c2ccc(F)cc2)N2CCc3ccccc3C2)sc2ncnn12 (stereo not drawn)	none
O=C1CN(S(=O)(=O)c2ccccc2C(F)(F)F)CCN1	none
COCCNC(=O)c1cc2cc3ccc(OC)cc3nc2o1	none
COC(=O)[C@]12CCCCC=C1N(Cc1ccccc1)C(=O)[C@H](CC(=O)N1CCCCC1)C2	Ecoli rRNA inh -26 (no result: esBAF inh, MITF act)
CCCN1C[C@H](C)[C@H](OC)CN(C)C(=O)c2ccc(NC(=O)c3cccc(F)c3)cc2OC[C@H]1C	AF4-AF9 inh 39 (no result: MITF act, Wnt act)
COc1ccc(CCNC(=O)CN2CCN(Cc3ccc(F)cc3)C2=O)cc1OC	none (no result: MITF act)
N#CCC(=O)Nc1nc(-c2ccc3c(c2)OCCO3)cs1	none (no result: esBAF inh)
CCCC1(C)Nc2ccccc2-c2nc3ccccc3n21 (stereo not drawn)	esBAF inh 67 (no result: AF4-AF9 inh, Ecoli rRNA inh, Wnt act)
COC(=O)c1c(NC(C)=O)sc(C(=O)Nc2ccccc2F)c1C	Wnt act 37 (no result: esBAF inh)
CN(C)c1ccc(CNc2nc3ccccc3n2C)cc1	esBAF inh 48 (no result: MITF act)
Cc1nc2ccc(Cl)cc2nc(C)/c1=N\O	none (no result: AF4-AF9 inh, Ecoli rRNA inh, Wnt act)
O=C(Nc1ccc2c(c1)OCCO2)C1CCN(S(=O)(=O)c2ccc3c(c2)OCCO3)CC1	Ecoli rRNA inh -32 (no result: AF4-AF9 inh)
Cc1ccccc1CNC(=O)Nc1ccc(Cl)cc1	esBAF inh 61
O=C1c2ccccc2NC2(CCCC2)N1O	none (no result: AF4-AF9 inh, Ecoli rRNA inh, Wnt act)
CC1(C)CC(=O)c2cnc(N3CCc4ccccc4C3)nc2C1	esBAF inh 69
